The whole screen tested about 6,200 compounds, of which about 2,900 (47%) were called active. No stated cut-off is given here; in the data, active means inhibition above about 50%; inactive means the rest. So high a share suggests a set chosen from earlier hits. This is one part of the list.
assay: Mycobacterium tuberculosis growth inhibition, primary screen (AID 1259343); settings: inhibition: at 10 µM, stronger effect = higher value; outcome: 10 uM

SMILES	inhibition
N#Cc1cccc(NCc2c(F)cccc2Cl)c1	30.2% (inactive)
CC(C)(C)C1CCN(c2ncnc(Oc3ccc(F)cc3)c2N)CC1	25.6% (inactive)
CC(=O)O[C@H]1C[C@@]2(C)[C@@H](C[C@@H](O)[C@H]3[C@@]4(C)CC[C@@H](O)[C@@H](C)C4CC[C@@]32C)/C1=C(\CCC=C(C)C)C(=O)O (some centres undefined)	69.4% (active)
O=C(Nc1nnc(-c2ccc3c(c2)CCCC3)o1)c1ccc([N+](=O)[O-])s1	101% (active)
c1csc(-c2cnc3ccc(-c4ccncc4)nn23)c1	74.1% (active)
O=C(O)COc1c(I)cc(Cl)c2cccnc12	94.3% (active)
O=C(Nc1ccc(Oc2cccnc2)cc1)C1CCN(Cc2nccs2)CC1	88.5% (active)
O=C(Nc1ccc(N2CCC(NCCC3=CCCCC3)CC2)cc1)c1ccc2c(c1)OCO2	47% (inactive)
COc1cc(CNc2ccc3nc(C)sc3c2)ccc1OC(F)F	78.4% (active)
O=C(Nc1cccc(-c2cccc(Cl)c2)c1)C1CCN(C(=O)c2ccccc2)CC1	85.9% (active)
Fc1cccc(F)c1-c1nc(CSc2nccc(C(F)(F)F)n2)cs1	51.8% (active)
c1ccc(CCNCCCOc2cccc3ccccc23)cc1	58% (active)
Clc1ccc(-c2noc(CN3CCN(c4ncnc5ccccc45)CC3)n2)cc1	71.1% (active)
Cc1nc(-c2ccc(Oc3ccc(C(F)(F)F)cn3)cc2)no1	89.7% (active)
Fc1ccccc1N1CCN(Cc2nc(Cc3ccccc3Cl)no2)CC1	inactive
CCN(CC(=O)Nc1c(Cl)cccc1Cl)C(=O)CCn1c(=O)oc2cc(Cl)ccc21	-5.97% (inactive)
O=C(c1cnn(-c2ccc(F)cc2)c1)c1ccccc1O	42.7% (inactive)
O=[N+]([O-])c1ccc(C(O)CNC(=S)NCc2ccc3c(c2)OCO3)cc1 (centres undefined)	89.8% (active)
Cc1cccc(Cn2nc(-c3ccc(F)cc3)c3sc(C)nc3c2=O)c1	94% (active)
CC(NC(=O)c1ccc(Br)o1)c1ccc(Cl)s1 (centres undefined)	-46.6% (inactive)
c1ccc(COc2ccc(OCCCn3cnc4ccccc43)cc2)cc1	85.3% (active)
CCN(CC)C(=O)COC(=O)c1cc(-c2cc(C)sc2C)nc2onc(C)c12	-34.1% (inactive)

SMILES	inhibition
O=C(Nc1nc(CN2CCCCC2)cs1)c1cc(F)cc(F)c1	-30.9% (inactive)
O=C(Nc1ccc(Oc2ccccc2Cl)cc1)N1CCOC2CCCCC21 (centres undefined)	26.2% (inactive)
COc1cc(F)ccc1Oc1ccc2c(C3CC3)noc2n1	47.7% (inactive)
C=CCOc1ccc(-c2ccc(C#N)cc2)cc1	-10.6% (inactive)
O=[N+]([O-])c1ccc(-c2nc(N=Nc3ccc(O)cc3)n[nH]2)cc1	84.3% (active)
CN(C)C(=O)CSc1ncnc2sc3c(c12)CCCC3	85.3% (active)
C=C(C)C1Cc2c(ccc(C(=O)O)c2O)O1 (centres undefined)	48.9% (inactive)
O=C(NCCCCCC(=O)N1CCC(c2ccccc2)CC1)OCc1ccccc1	70.8% (active)
CCC1CCc2sc(C(=O)N=c3sccn3C)cc2C1 (centres undefined)	37.3% (inactive)
CS(=O)c1c(Cl)cccc1NC(=O)N1CCN(c2ncc(Cl)cc2Cl)CC1 (centres undefined)	-25.6% (inactive)
COc1ccc2c(=O)c3c(=O)n(-c4ccccc4)c(C4CCCCC4)nc3oc2c1	-17.1% (inactive)
C(=Nn1c(-c2ccco2)csc1=NC1CCCCC1)c1ccccn1	-7.16% (inactive)
COc1ccc(NC(=O)CSc2nnc3ccccn23)c(OC)c1	81.5% (active)
COc1ccc(C=NOCc2ccc(Cl)c(Cl)c2)c(OC)c1	32.8% (inactive)
COC(=O)C(C)Sc1ncnc2sc(C)c(C)c12 (centres undefined)	-21% (inactive)
O=C(OCC(=O)N(C1CCCCC1)C1CCCCC1)c1ccc([N+](=O)[O-])o1	-1.53% (inactive)
N#Cc1ccc(OS(=O)(=O)c2cccs2)cc1	51.7% (active)
Cc1cc(NC(=O)c2ccc(Cl)cc2)n(-c2nc3c(c(=O)[nH]2)CCC3)n1	101% (active)
Cc1ccc(CSc2nc(CC(=O)NC3CCCC3)cs2)cc1	3.98% (inactive)
CCCc1cc(NCc2cccnc2)n2ncc(-c3ccccc3)c2n1	13.7% (inactive)
CCn1c(SCC(=O)c2cc(C)ccc2C)nnc1-c1ccco1	52.6% (active)
CCNc1nc(C(=O)N2CC3CCCC3C2)cs1 (centres undefined)	27.6% (inactive)

SMILES	inhibition
O=S(=O)(Nc1ccccc1I)c1ccc(C(F)(F)F)cc1	41.5% (inactive)
O=[N+]([O-])c1c(-n2cccn2)nn(-c2ccccc2)c1C(Cl)Cl	101% (active)
Cc1ccc(F)cc1NC(=O)CN(C)Cc1ccccc1F	86.7% (active)
CC1CC(=O)NN1C(=O)/C=C/c1cn(-c2ccccc2)nc1-c1ccccc1 (centres undefined)	38.7% (inactive)
CC1CCc2[nH]c3c(C(=O)NCC4CN(C)CCO4)cccc3c2C1 (centres undefined)	39.4% (inactive)
COc1cc(C=Nc2ccc(I)cc2)cc(OC)c1OC	75.7% (active)
O=C1C=C(Nc2ccc3ccccc3c2)CCC1	89.7% (active)
CCC(C)N=Cc1c(NCc2ccco2)nc2c(C)cccn2c1=O (centres undefined)	4.74% (inactive)
Fc1ccc(Cn2nnc3c(=S)nc[nH]c32)cc1	101% (active)
CCCc1oc2cc(O)ccc2c(=O)c1Oc1ccccc1	80.2% (active)
O=C(OCC(=O)N1CCN(c2ccc(F)cc2)CC1)c1ccc(O)cc1	87.3% (active)
CC(NS(=O)(=O)c1ccccc1C#N)c1ccc(-n2ccnc2)cc1 (centres undefined)	-48.9% (inactive)
O=C(c1cc(-c2cccs2)on1)N1CCCC1	51.3% (active)
NS(=O)(=O)c1ccc2c(c1)CCN2Cc1cc(F)cc2c1OCOC2	3.61% (inactive)
O=C(CCl)Nc1ncc(Cc2ccccc2Cl)s1	92.7% (active)
CC(C)n1cc(CN2CCC(C(=O)Nc3cccc(-c4cccc(Cl)c4)c3)CC2)cn1	46.3% (inactive)
Cc1cnc(C)c(N2CCN(Cc3nc(-c4ccc5c(c4)OCO5)no3)CC2)n1	92.2% (active)
O=c1c2cc(-c3cccs3)nn2ccn1Cc1nc(-c2ccccc2)no1	4.57% (inactive)
CN(C)C(CNc1ccc(S(C)(=O)=O)cc1[N+](=O)[O-])c1ccco1 (centres undefined)	-2.26% (inactive)
O=c1[nH]c(NCCO)nc2c1C1(CCCC1)Cc1ccccc1-2	3.77% (inactive)
